Screen size: about 310,000 compounds; about 17,000 (5.5%) were called active. Where a call stands in place of a potency, no number is given. Another 11% or so got no clear call; they are omitted. This excerpt belongs to a sample that is enriched for actives. Values without a mark were called inactive. Calls come from the whole dose curve; as a rule, active = well fitted inhibition curve with a large enough effect; inconclusive = small, poorly fitted or top-dose-only effect, or effect the other way; inactive = no such curve, though single readings can be large or run the other way.

100 compounds from PubChem BioAssay AID2551 (National Center for Advancing Translational Sciences (NCATS), 2010) can be followed below.
Potency is the fitted concentration of half-maximal effect.

This experiment deals with Nuclear receptor ROR-gamma (Mus musculus) (UniProt P51450). As to the kind of experiment: qHTS for inhibitors of ROR gamma transcriptional activity. Note: nearly all actives have a fitted effect of over 60% in size. To be noted: Drosophila S2 Gal4-RORgamma UAS-luciferase reporter, 20 h; series mostly up to 53.6 µM. The gist of the method: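 Stable Schneider cell line, Gal4 DNA-binding domain fused to ROR gamma, UAS-luciferase. Cmpd 1 hr RT → CuSO4 700 uM final → 20 hr RT → luciferase reagent 10 min → luminescence.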
Nuclear receptor ROR-gamma (Mus musculus), sequence (P51450 whole entry, looked up, the tested form may be a part): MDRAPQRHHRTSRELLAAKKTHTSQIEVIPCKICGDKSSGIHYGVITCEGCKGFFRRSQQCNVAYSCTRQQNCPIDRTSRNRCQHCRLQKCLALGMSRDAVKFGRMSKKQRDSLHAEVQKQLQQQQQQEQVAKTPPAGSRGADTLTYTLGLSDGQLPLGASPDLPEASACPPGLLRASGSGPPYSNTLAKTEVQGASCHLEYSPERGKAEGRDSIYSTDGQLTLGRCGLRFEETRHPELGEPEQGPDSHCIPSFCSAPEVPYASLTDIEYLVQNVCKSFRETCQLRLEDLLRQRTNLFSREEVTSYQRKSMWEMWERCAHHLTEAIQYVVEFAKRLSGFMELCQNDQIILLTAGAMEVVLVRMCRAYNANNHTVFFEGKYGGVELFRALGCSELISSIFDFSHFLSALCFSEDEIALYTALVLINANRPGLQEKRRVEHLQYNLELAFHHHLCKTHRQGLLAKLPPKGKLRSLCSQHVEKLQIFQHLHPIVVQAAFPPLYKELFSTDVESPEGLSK
Take `COc1ccc(-c2c(C#Cc3ccccc3)c3ccccc3n2C)cc1`: the Potency result is “inactive”.
Take `O=C1OC2(CCCCC2)CC2=C1C1O[C@](c3ccsc3)(Cc3ccccc31)O2`: the activity change, negative = inhibition was -3.37% [at 10 µM].
For the compound `CC(CCc1ccc(O)cc1)NCc1ccc(Cl)cc1Cl` (stereo not given), the Potency result is “inactive”.
`COc1ccc(C(=O)N[C@H](C(=O)NCc2ccccc2)C(C)C)cc1`: the Potency entry was “inactive”.
The same measure, in the same setting: next, `Cc1ccc(C(=O)N/C(=C\c2cn(C)c3ccccc23)C(=O)N2CCN(C)CC2)cc1`: “inactive”; `Cc1cccc(NC(=S)NCc2ccc3[nH]c4c(c3c2)CCCC4)c1`: 1.58 µM (active); `CC(=O)N(CCCN(C)C)c1nc2ccc(C)cc2s1`: “inactive”.
On to `Cc1cccc(NC(=O)C2CCCN(C(=O)NCc3ccccc3)C2)c1C` (stereo not given), for which the Potency entry was “inactive”.
In the case of `COc1ccc(S(=O)(=O)NC(C)C(=O)NCc2ccncc2)cc1Cl` (stereo not given), the Potency entry was “inactive”.
With `CNC(=O)c1ccc2nc(NC(C)=O)sc2c1`, the Potency entry was “inactive”.
On the same count and under the same terms, as for `COc1ccccc1N(C)C(=O)c1cc(S(=O)(=O)N2CCc3ccccc32)cn1C`, the entry is “inactive”.
As to `Cc1nc2ccccc2c(=O)n1NC(=O)c1ccccc1`, the Potency result was “inactive”.
The same measure, in the same setting: as for `CCCCn1c(CN2CCN(CCO)CC2)nc2ccccc21`, the entry is “inactive”; as for `CC(=O)N1CCN(c2cccc(C)c2C)CC1`, “inactive”.
Same read-out and setting: next, `CC(=O)c1nn(-c2cccc(C(F)(F)F)c2)c(=O)[nH]c1=O`: “inactive”.
As for `CN(Cc1ccccc1)C(=O)c1cccc(C(=O)N(C)Cc2ccccc2)c1`, the Potency result is “inactive”.
On the same count and under the same terms, as for `Cc1c(Cl)c([N+](=O)[O-])nn1CC(=O)NCCCN1CCOCC1`, the entry is “inactive”; as for `COc1ccc(C(=O)C2CCCN(S(=O)(=O)c3cccc(C)c3)C2)c(C)c1` (stereo not given), “inactive”.
As to `COC(=O)C1=C(C)N(C)C(=S)NC1c1ccccc1` (stereo not given), the Potency entry is “inactive”.
Same read-out and setting: as for `CCC(C)NC(=O)c1nn(C)c(=O)c2ccccc12` (stereo not given), the entry is “inactive”.
Same read-out and setting: as for `O=C(NCc1ccccc1Cl)C1CCN(c2ncnc3c2nc2n3CCCCC2)CC1`, the entry is “inactive”; as for `NC(=O)Cc1nc2scc(-c3ccc(Cl)cc3)c2c(=O)[nH]1`, “inactive”; as for `CCn1c(=O)c(=O)[nH]c2c(=O)oc3ccc(S(=O)(=O)Nc4ccc(OC)cc4)cc3c21`, “inactive”.
For the compound `CC(=O)OCC(=O)[C@@]1(O)CC[C@@H]2[C@H]3CCC4=CC(=O)C=C[C@]4(C)[C@]3(F)[C@@H](O)C[C@@]21C`, the activity change, negative = inhibition was -4.5% [at 2.98 µM].
Regarding `COC(=O)CSc1nccc(-c2cccs2)n1`, the Potency entry was “inactive”.
`CCC(C)N1C(=S)SC(C)(C)C1N(O)C(=O)NC1CCCCC1` (stereo not given): the Potency result was “inactive”.
On to `COc1ccc(C)cc1S(=O)(=O)Nc1cccc(Cl)c1Cl`, for which the Potency entry was “inactive”.
Still for that read-out and setting: as for `COc1ccc(/C=C/C2=CC(C)(C)NC(=S)N2)c(OC)c1`, the figure is 1.26 µM (active); as for `COc1ccc(N2C(=O)CNC2=S)cc1`, “inactive”; as for `CCc1ccc(/C=N/NC(=O)c2ccc(OC3CCCC3)cc2)s1`, 11.2 µM (active).
Same read-out and setting: as for `Cc1cc(C)c2nc(SCC(=O)N(C)C3CCS(=O)(=O)C3)cc(C)c2c1` (stereo not given), the entry is “inactive”; as for `COCCCNC(=O)Cn1cc(/C=C(\C#N)C(=O)N2CCN(c3ccccc3)CC2)c2ccccc21`, “inactive”; as for `O=C(c1noc2c1CCCC2)N1CCc2ccccc2C1`, “inactive”.
Regarding `CCn1nnnc1SCC(=O)Nc1ccc(N(C)C)cc1`, the Potency result was “inactive”.
Regarding `Cc1coc2c1c(C)cc1oc(=O)c(CC(=O)NCC(=O)N[C@H](C(=O)O)C(C)C)c(C)c12`, the Potency entry was “inactive”.
As for `COc1cc(OC)nc(S(C)(=O)=O)n1`, the Potency entry was “inactive”.
As to `CCCn1c(NC(=O)C23CC4CC(CC(O)(C4)C2)C3)nc2ccccc21`, the Potency is 0.708 µM (active).
Turning to `CCCN1CCn2c3c(c4cc(Br)ccc42)CCCC31` (stereo not given), the Potency entry was “inactive”.
On the same count and under the same terms, next, `COCc1nc2ccccc2n1Cc1ccccc1Br`: 6.31 µM (active).
As to `COc1ccc(C(=O)NC(=S)N2CCCCC2c2cccnc2)cc1OC` (stereo not given), the Potency is 0.891 µM (active).
On to `CCOC(=O)c1c(-c2ccccc2)csc1NC(=S)NC(=O)c1ccccc1`, for which the Potency was 2.82 µM (active).
With `COC(c1ccccc1)(c1ccccc1)C(Oc1nc(C)cc(C)n1)C(=O)O` (stereo not given), the Potency entry is “inactive”.
Still for that read-out and setting: next, `CCC(C)(C)n1nnnc1C(c1ccccc1OC)N1CCSCC1` (stereo not given): “inactive”; `O=C(Nc1cccc(NC(=O)c2cccc(F)c2)c1)c1ccccc1`: “inactive”; `CCOC(=O)c1c(C)[nH]c(=S)c(C#N)c1-c1ccccc1`: 12.6 µM (active).
`CC1(C)OC2CC3C4CCC5=CC(=O)CCC5(C)C4(F)C(O)CC3(C)[C@]2(C(=O)CCl)O1` (stereo not given in full): the Potency was 10 µM (active).
Still for that read-out and setting: as for `O=C(Nc1ccc(NC(=O)c2ccco2)c(Cl)c1)c1cccc([N+](=O)[O-])c1`, the entry is “inactive”.
Same read-out and setting: as for `Cc1cccc(N2CCN(C(C)C(=O)N3CCc4ccccc43)CC2)c1C` (stereo not given), the entry is “inactive”; as for `Cc1nnc(SCC(=O)NCc2ccccc2)s1`, “inactive”; as for `CCOC(=O)C1CCN(S(=O)(=O)c2ccc3c(c2)N(C(C)=O)CCO3)CC1`, “inactive”.
As to `Cc1occc1C(=O)Nc1nnc(C2CCCCC2)s1`, the activity change, negative = inhibition is 0% [at 10 µM].
In the case of `CCOc1cc(-c2noc(CCCC(=O)NC3CCCCC3)n2)ccc1OC`, the Potency result is “inactive”.
Same read-out and setting: as for `CC(=O)c1ccc(S(=O)(=O)N2CCN(C(=O)/C=C/c3ccc4ccccc4n3)CC2)cc1`, the entry is “inactive”; as for `CC(=O)Nc1ccc(S(=O)(=O)Oc2ccc(/C=N/N=C3/NC(=O)C(CC(=O)O)S3)cc2)cc1` (stereo not given), “inactive”.
Still for that read-out and setting: next, `Cc1cccc(S(=O)(=O)N2CN(CC3CCCO3)c3nc4ccccc4nc32)c1` (stereo not given): “inactive”.
On the same count and under the same terms, next, `Cc1ccc(S(=O)(=O)CC(=O)NC(C)c2ccccc2)cc1` (stereo not given): “inactive”.
`C=CCn1c(=O)c(C(=O)NCc2ccc3c(c2)OCO3)c(O)c2ccccc21`: the Potency entry was “inactive”.
As to `CCOC(=O)c1c(NC(=O)CCC(=O)NCc2ccco2)sc2c1CCCC2`, the Potency entry was “inactive”.
Same read-out and setting: next, `Cc1ccccc1NC(=O)Nc1ccccc1N1CCCCC1`: “inactive”; `Oc1ccccc1C=NC1CCCCC1N=Cc1ccccc1O` (stereo not given): “inactive”; `Cc1cc(C)c2c(n1)nn1c(-n3ccnc3)cc(C)nc21`: 10 µM (active).
The same measure, in the same setting: next, `Cc1nc2cc3c(cc2s1)OCO3`: “inactive”; `COc1ccc(/C=N/NC(=O)Nc2ccc3nsnc3c2)c(OC)c1`: “inactive”.
The same measure, in the same setting: as for `Cc1ccc(NS(=O)(=O)c2ccc(-c3ccc(=O)[nH]n3)o2)c(C)c1`, the entry is “inactive”; as for `O=C(Nc1ccc(C(=O)O)cc1)/C(=C\c1ccccc1)NC(=O)c1ccc(Br)cc1`, “inactive”; as for `N#C/C(=C(/O)COC(=O)COc1ccc(Cl)cc1)c1nc2ccccc2[nH]1`, 8.91 µM (active).
`CC(=O)OCC(NC(=O)C(Cc1ccccc1)NC(=O)OC(C)(C)C)C1OC(n2ccc(=O)[nH]c2=O)C(OC(C)=O)C1OC(C)=O` (stereo not given): the Potency entry is “inactive”.
Still for that read-out and setting: next, `COc1ccccc1-c1nnc(SCC(=O)N2CC(C)CC(C)C2)o1` (stereo not given): “inactive”; `CC(C)CC(CCc1ccccc1)OS(N)(=O)=O` (stereo not given): “inactive”; `COc1ccc(-c2nc3ccccc3c(=O)n2CCc2ccc(O)cc2)cc1`: “inactive”.
Still for that read-out and setting: as for `CCOc1ccc(-n2c(SCC(N)=O)nnc2-c2ccco2)cc1`, the entry is “inactive”.
As to `C/C(=N\NC(=S)NC(C)C)c1ccc(C(C)(C)C)cc1`, the Potency is 1 µM (active).
Same read-out and setting: next, `CCOc1ccc(CCNC(=O)Nc2ccccc2)cc1OCC`: “inactive”; `CN(Cc1ccccc1)S(=O)(=O)c1nnc(NC(=O)c2ccccc2F)s1`: “inactive”; `Cc1occc(=O)c1OCc1c(Cl)cccc1Cl`: “inactive”.
As for `CCOC(=O)c1cc2cc3ccccc3cc2oc1=O`, the Potency result was “inactive”.
Consider `Cc1ccc(CNS(=O)(=O)c2ccc3c(c2)N(C)CCO3)cc1`, for which the Potency result was “inactive”.
On the same count and under the same terms, as for `CCOC(=O)N1CCN(S(=O)(=O)N2CCCC(C(=O)NCCCN3CCC(C)CC3)C2)CC1` (stereo not given), the entry is “inactive”; as for `Cc1cn([C@H]2CC(F)[C@@H](CO)O2)c(=O)[nH]c1=O` (stereo not given in full), “inactive”.
Same read-out and setting: as for `COCCCNC(=S)N1CCN(c2nc(-c3cccc(OC)c3)cs2)CC1`, the entry is “inactive”; as for `Oc1ccc(/C=N/Nc2nc(-c3ccccc3F)nc3ccccc23)c(O)c1`, 10 µM (active); as for `COc1cc(C(=O)Nc2cc(C(F)(F)F)ccc2N2CCOCC2)ccc1O`, “inactive”.
Same read-out and setting: next, `COc1ccc(NC(=O)c2cc([N+](=O)[O-])ccc2NC(=O)CNC2CCCCC2C)c(OC)c1` (stereo not given): “inactive”; `Cc1n[nH]c(=O)n1-c1ccc(Oc2ccccc2)cc1`: 2.82 µM (active); `COc1ccc(Cn2c(O)c(/C=C3/C=CC=N3)c(=O)[nH]c2=O)cc1`: “inactive”.
In the case of `O=C(COc1ccc(Br)cc1F)NC1CCN(Cc2ccccc2)CC1`, the Potency result is “inactive”.
Same read-out and setting: as for `Cc1nn2c(=O)cc(COC(=O)c3ccc(NC(=O)C(C)(C)C)cc3)nc2s1`, the entry is “inactive”; as for `Cc1ccc(S(=O)(=O)NCCC(=O)Nc2cccc(S(N)(=O)=O)c2)cc1C`, “inactive”; as for `CCOC(=O)COn1c(=O)c(-c2ccc(OCC)cc2)[n+]([O-])c2ccccc21`, “inactive”.
The same measure, in the same setting: as for `O=C(CSc1ccccc1)Nc1nnc(/C=C/c2ccccc2)s1`, the figure is 20 µM (active); as for `CC1CCCCN1CCCNc1ccc(C(CC(N)=O)NC(=O)c2ccccc2)cc1[N+](=O)[O-]` (stereo not given), “inactive”.
Take `Cc1cccc(C(=O)NC(=S)N2CCN(c3ccc([N+](=O)[O-])cc3)CC2)c1`: the Potency was 0.447 µM (active).
Turning to `COc1cc(NC(=S)NCCSc2ccc(C)cc2)cc(OC)c1`, the Potency is 7.08 µM (active).
Still for that read-out and setting: as for `C=CCn1c(-c2ccccc2OCC)n[nH]c1=S`, the figure is 10 µM (active).
As for `CCOC(=O)CNc1nc(Cl)nc(Nc2ccccc2)n1`, the Potency entry is “inactive”.
Still for that read-out and setting: as for `Cc1noc(C)c1CCC(=O)N1CCCC(CO)(Cc2ccccc2)C1` (stereo not given), the entry is “inactive”.
On the same count and under the same terms, as for `CC(=O)N(OCc1ccc(OC(C)C)c(Cl)c1)C(C)=O`, the entry is “inactive”; as for `Cc1onc(-c2ccccc2)c1C(=O)NNC(=S)NC(=O)c1ccc(F)cc1`, 3.98 µM (active).
On the same count and under the same terms, next, `CCCCOC(=O)c1[nH]c(C)c(C(=O)OC)c1C`: “inactive”; `O=C(OC1CCOC1=O)c1ccc(-c2nc3ccccc3s2)s1` (stereo not given): 3.55 µM (active).
